The panel holds about 83,000 compounds, 20% with a hit somewhere; the sample as a whole holds those more often.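 Single-dose data. Exposure time 48 hours. Values below 10 considered active.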 A number with no mark means an inactive call. Activity calls are given as the source filed them.

Data on 9 compounds can be found in PubChem BioAssay (NCI).

Test systems include HOP-62 NSCLC; NCI-H460 lung; 786-0 renal; DU-145 prostate; MALME-3M melanoma; RXF 393 renal; SF-295 CNS; M14 melanoma; SK-MEL-2 melanoma; UO-31 renal; A498 renal; HL-60(TB) leukemia; OVCAR-5 ovarian; OVCAR-4 ovarian; T-47D breast; HCC-2998 colon; A549/ATCC NSCLC; UACC-257 melanoma; SNB-19 CNS; RPMI-8226 leukemia.
Assay in all cases: NCI-60 one-dose screen, 48 h (100 = growth as untreated, 0 = no growth, -100 = all killed)
Common to all, as to conditions: 10 µM unless noted

In the case of `CC[CH2][Pb]([CH2]CC)([CH2]CC)[O]C(=O)C(F)(F)F`, the growth in the test with HOP-62 NSCLC is -84.3% (active); in the test on NCI-H460 lung, -71.6% (active); with 786-0 renal it was -98.6% (active); with DU-145 prostate, -100% (active); in the test on MALME-3M melanoma, -89.2% (active); in the test with RXF 393 renal, -73.9% (active). The growth in the test with SF-295 CNS was -87.6% (active); in the test with M14 melanoma, -91.6% (active); in the test on SK-MEL-2 melanoma it was -87.7% (active); in the test on UO-31 renal, -100% (active); in the test with A498 renal it was -97.6% (active); in the test on HL-60(TB) leukemia, -29.7% (active). Also, the growth in the test with OVCAR-5 ovarian was -99% (active); with OVCAR-4 ovarian it was -97.4% (active); in the test on T-47D breast it was -68.1% (active); in the test on HCC-2998 colon it was -84.4% (active).
As for `O=[N+]([O-])c1ccc2cnn(CSP(=S)(c3ccccc3)c3ccccc3)c2c1`, the growth in the test with HOP-62 NSCLC was 59.3%; in the test with A549/ATCC NSCLC, 73.3%; in the test with 786-0 renal it was 88.3%; in the test with DU-145 prostate it was 105%; in the test on MALME-3M melanoma it was 55.3%; in the test on RXF 393 renal, 70.1%. Further, the growth in the test with SF-295 CNS is 96.3%; in the test on UACC-257 melanoma it was 86.3%; in the test on M14 melanoma, 58.1%; in the test on SNB-19 CNS, 88.6%; in the test with SK-MEL-2 melanoma it was 98.2%; in the test with UO-31 renal, 58.9%. The growth in the test on HL-60(TB) leukemia is 35.2%; with RPMI-8226 leukemia it was 52.3%; with OVCAR-5 ovarian, 96.7%; with OVCAR-4 ovarian, 73.1%; in the test with T-47D breast, 69.5%; with HCC-2998 colon it was 89%.
As for `O=C(CF)N(O)c1ccc(/C=C/c2ccccc2)cc1`, the growth was 13% with NCI-H460 lung; 36.4% in the test on A549/ATCC NSCLC; 8.73% (active) in the test with 786-0 renal; 1.13% (active) in the test with DU-145 prostate; 82.9% in the test with MALME-3M melanoma; 50.7% with RXF 393 renal. Besides, the growth in the test with SF-295 CNS was 9.04% (active); with UACC-257 melanoma it was -7.11% (active); in the test on M14 melanoma, 43.2%; with SNB-19 CNS, 54.3%; with SK-MEL-2 melanoma, 94.9%; with UO-31 renal, 36.2%. Also, the growth with A498 renal was -31.7% (active); in the test on HL-60(TB) leukemia, 13.4%; in the test on OVCAR-5 ovarian, 82.6%; in the test with OVCAR-4 ovarian it was 70.8%; with T-47D breast it was 26%; with HCC-2998 colon, 25.4%.
As for `COc1ccc2c(c1)NC1=C(C(=O)OC1)C2c1cc(OC)c(OC)c(OC)c1` (stereo not given), the growth in the test with HOP-62 NSCLC was 44.2%; with NCI-H460 lung, 4.55% (active); in the test with A549/ATCC NSCLC it was 15.6%; with 786-0 renal, 18.8%; with DU-145 prostate, -24.7% (active); with MALME-3M melanoma, 21.7%. The growth in the test with RXF 393 renal was 36.7%; in the test on SF-295 CNS it was 1.12% (active); with UACC-257 melanoma, 62.4%; in the test on M14 melanoma it was 6.44% (active); with SNB-19 CNS, 47.3%; with SK-MEL-2 melanoma, 15.7%. The growth with UO-31 renal was 47.2%; in the test with A498 renal, -13.7% (active); in the test with HL-60(TB) leukemia, -31.3% (active); in the test with RPMI-8226 leukemia, 12.6%; in the test on OVCAR-5 ovarian, 36.1%; with OVCAR-4 ovarian, 37%. For the same compound, the growth in the test with T-47D breast is 25.1%; with HCC-2998 colon, 10.9%.
`O=[N+]([O-])c1cc([N+](=O)[O-])c(Cl)c(Cl)c1Cl`: the growth is 80.3% in the test on A549/ATCC NSCLC; 12.2% in the test on 786-0 renal; -27.2% (active) in the test with DU-145 prostate; -48.1% (active) in the test with MALME-3M melanoma; -86.2% (active) in the test on RXF 393 renal; 98.5% with SF-295 CNS. For the same compound, the growth in the test with UACC-257 melanoma is 20.4%; with M14 melanoma it was -8.63% (active); in the test on SNB-19 CNS, 73.5%; in the test with SK-MEL-2 melanoma it was -23.8% (active); in the test on UO-31 renal it was -63.2% (active); in the test with HL-60(TB) leukemia it was 19.5%. In addition, the growth with RPMI-8226 leukemia was 12.8%; in the test with OVCAR-5 ovarian it was 65.6%; in the test with OVCAR-4 ovarian it was -31.4% (active); with T-47D breast it was -27.9% (active); in the test with HCC-2998 colon, 78.8%.
Take `C=CC(=O)NC(O)C(Cl)(Cl)Cl` (stereo not given): the growth was 104% in the test on HOP-62 NSCLC; 110% in the test on NCI-H460 lung; 103% in the test with A549/ATCC NSCLC; 95.2% in the test on 786-0 renal; 106% with DU-145 prostate; 85.5% with MALME-3M melanoma. Further, the growth with RXF 393 renal is 129%; in the test with SF-295 CNS it was 95.6%; with UACC-257 melanoma, 92.3%; in the test with M14 melanoma it was 98.2%; with SNB-19 CNS, 105%; in the test with SK-MEL-2 melanoma, 84.3%. Further, the growth with UO-31 renal was 94.9%; in the test with A498 renal it was 120%; in the test with HL-60(TB) leukemia it was 97.7%; with RPMI-8226 leukemia, 102%; in the test with OVCAR-5 ovarian it was 107%; with OVCAR-4 ovarian it was 122%. Further, the growth in the test on T-47D breast was 93.4%; in the test on HCC-2998 colon, 104%.
Take `FC(F)=C(F)c1ccccc1`: the growth in the test with HOP-62 NSCLC was 87.4%; in the test on NCI-H460 lung, 109%; in the test on A549/ATCC NSCLC, 108%; with 786-0 renal it was 101%; with DU-145 prostate, 108%; in the test with MALME-3M melanoma, 101%. The growth with RXF 393 renal is 112%; in the test with SF-295 CNS, 96.5%; in the test with UACC-257 melanoma, 116%; with M14 melanoma it was 96.7%; with SNB-19 CNS, 103%; with SK-MEL-2 melanoma, 98.5%. Besides, the growth in the test with UO-31 renal was 83.7%; with A498 renal, 100%; with HL-60(TB) leukemia, 90.8%; in the test on RPMI-8226 leukemia, 97.5%; in the test on OVCAR-5 ovarian, 112%; with OVCAR-4 ovarian, 111%. The growth with T-47D breast is 80.5%; in the test with HCC-2998 colon it was 114%.
Take `CC12CCC(=O)C=C1C(O)CC1C2CCC2(C)C(O)CCC12` (stereo not given): the growth was 102% in the test with NCI-H460 lung; 101% in the test on A549/ATCC NSCLC; 115% in the test with 786-0 renal; 102% with DU-145 prostate; 95.9% with MALME-3M melanoma; 113% with RXF 393 renal. The growth in the test with SF-295 CNS was 105%; in the test with UACC-257 melanoma, 95%; with SNB-19 CNS, 101%; with SK-MEL-2 melanoma, 105%; in the test with UO-31 renal it was 87.1%; in the test with A498 renal, 89.6%. In addition, the growth in the test on HL-60(TB) leukemia was 101%; with RPMI-8226 leukemia it was 108%; in the test on OVCAR-5 ovarian it was 108%; in the test on OVCAR-4 ovarian, 104%; in the test on T-47D breast, 112%; with HCC-2998 colon it was 101%.
Take `NC(Cc1ccc2c(c1)OCO2)c1ccc2c(c1)OCO2` (stereo not given): the growth is 105% with HOP-62 NSCLC; 104% in the test on NCI-H460 lung; 104% in the test on A549/ATCC NSCLC; 98.5% in the test with 786-0 renal; 116% with DU-145 prostate; 96.8% in the test with SF-295 CNS. The growth was 103% in the test on UACC-257 melanoma; 102% in the test with M14 melanoma; 93.6% in the test with SNB-19 CNS; 107% in the test with SK-MEL-2 melanoma; 100% in the test with UO-31 renal; 92.1% in the test with A498 renal. In addition, the growth is 108% with HL-60(TB) leukemia; 96.3% in the test on RPMI-8226 leukemia; 109% in the test on OVCAR-5 ovarian; 101% in the test with OVCAR-4 ovarian; 113% with T-47D breast; 106% with HCC-2998 colon.
